The list is not random: actives were taken first. Their share in the collection is about 2.6%.
HSP90 refold inh: HSP90 inhibitors, primary screen, cell lysate, luminescence. Rabbit reticulocyte lysate, luciferase refolding luminescence, 3 h. inhibition, % at 5.6 µM. 290,000 compounds, 0.91% hits. AID 1789, 2009;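 active means inhibition above the screen-wide mean plus 3 SD, computed separately per campaign, cut at about 16% in these data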;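 further: 0% = DMSO wells and 100% = 60 µM geldanamycin wells; inhibitors lower the luminescence because luciferase stays unfolded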
TROY signal inh: inhibitors of TROY-driven NF-kB signaling, primary screen, Q293 LMP1-TROYcd cells, NF-kB luciferase, uHTS. Q293 LMP1-TROYcd NF-kB luciferase reporter, 4 h. inhibition, % at 10 µM. 360,000 compounds, 0.98% hits;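 active means compounds whose plate-normalised and pattern-corrected inhibition of the luciferase reporter signal at the single screening dose is 50% or more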
LGR2 antag: inhibitors of bursicon-induced LGR2 CRE-luciferase signal, primary screen, cell-based, HEK293, CRE-luciferase reporter, bursicon stimulation. Drosophila bursicon receptor LGR2 (rickets). bursicon-stimulated, 4 h. inhibition, % at 9.99 µM. 380,000 compounds, 0.35% hits. AID 720647, 2013;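 active means drop in luminescence signal, shown as inhibition above about 50% in the replicate tests, limit read from the data, passing the limit was not always enough; inconclusive means probably only some replicates passing the limit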;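 further: agonist challenge used bursicon conditioned medium at about half maximal strength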
TWEAK-Fn14 inh: inhibitors of TWEAK-Fn14 signaling, primary screen, luciferase reporter cells, uHTS; 360,000 compounds, 2% hits; TWEAK-stimulated Fn14 reporter cells, luciferase luminescence, 8 h; AID 1159606, 2016; inhibition, % at 10 µM; in the data active means inhibition above about 50%
aDG glyco up: activators of alpha-DG glycosylation, primary screen, uHTS, Pro5-aDG cells, AlphaScreen. alpha-DG glycosylation AlphaScreen (IIH6); 0% Pro5, 100% B10-LARGE cell signal. activation, % at 10 µM. AID 624168, 2012. 360,000 compounds, 0.22% hits;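 active means activation of at least 8% versus controls, or a plate z-score of at least 8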;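 further: Pro5 are CHO cells carrying HIG-tagged alpha-DG that lacks glycosylation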
EBV LMP1 NFkB: EBV LMP1-driven NF-kappaB luciferase reporter inhibitors, primary screen, cell-based, luminescence, single point; LMP1-induced NF-kappaB luciferase reporter cells; inhibition, % at 12.5 µM; 350,000 compounds, 0.69% hits; in the data active means inhibition above about 41%; inconclusive means no clear call, values can overlap the other calls;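 further: 0% = neutral control wells and 100% = reference inhibitor control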
Starred values were filed as active, the others as inactive; ? = inconclusive; / = no result given.

SMILES	HSP90 refold inh	TROY signal inh	LGR2 antag	TWEAK-Fn14 inh	aDG glyco up	EBV LMP1 NFkB
Cc1nc2cc(NC(=O)N3c4ccccc4CC3C)ccc2n1C (stereo not drawn)	13	39	12	57*	0	-6
CC1(C(=O)Nc2ccc3c(c2)OCCO3)CCN1C(=O)Cc1ccc(-c2ccccc2)cc1 (stereo not drawn)	/	46	1	74*	1	/
CC1CCCC(NC(=O)CCNC(=O)c2ccc(Cl)cc2)C1C (stereo not drawn)	/	-28	-5	-5	0	2
Cc1ccc(Cl)cc1N1CCN(C(=O)c2ccc(CS(=O)Cc3ccc(Cl)cc3)o2)CC1 (stereo not drawn)	5	54*	6	10	0	-1
CCC(=O)NC(=S)Nc1ccccc1C(F)(F)F	2	5	/	-2	0	73*
O=C(O)c1ccccc1C(=O)NCCc1ccc(Cl)cc1	2	-1	16	7	0	2
COCC(=O)N1CCC(Oc2ccc(C(=O)N3C[C@H]4CC[C@H]3C4)cc2)CC1	5	9	6	2	0	65*
CC(C)NC(=O)Nc1ccc2c(c1)C(=O)N([C@H](C)CO)C[C@@H](C)[C@H](CN(C)Cc1ccncc1)OCCCC[C@H](C)O2	/	/	-22	/	/	/
O=C(N=c1nc2ccccn2s1)c1ccccc1	/	59*	/	95*	0	9
CN(C)C(=O)CSc1ncccc1-c1nc2ccccc2[nH]1	-4	-32	-28	11	0	5
CC(C)C#Cc1cnc2c(c1)C(=O)N([C@H](C)CO)C[C@H](C)[C@H](CN(C)C(=O)Cc1ccccn1)O2	/	/	-12	/	/	/
O=[N+]([O-])c1ccc(Sc2cccc[n+]2[O-])c2nonc12	24*	86*	25	94*	0	4
Cc1cc(C(C#N)c2ccc(Cl)cc2)c(Cl)cc1NC(=O)c1cc(I)cc(I)c1O (stereo not drawn)	/	70*	/	24	0	6
O=c1[nH]c2cc(Cl)c(Br)cc2o1	/	8	12	-18	0	68*
COc1cccc(CNc2ncnc3ccc(-c4c(C)noc4C)cc23)c1	/	30	-8	79*	0	?
Cc1ccc2[nH]cc(C(=O)CN3CCC4(CC3)OCCO4)c2c1	-3	-12	/	51*	0	-8
COc1ccc(S(=O)(=O)NC(CC(=O)NCc2ccco2)C(C)C)cc1 (stereo not drawn)	-3	-5	/	-16	0	84*
O=C1c2ccccc2CN1CCNC(=S)NC1CCCCC1	-1	-21	-11	-18	0	49*
Cc1ccc(NC(=O)CN(C(=O)N2CCN(C)CC2)S(=O)(=O)c2ccc(C)cc2)cc1	/	55*	2	-6	0	-4
COc1ccc(-n2c(C)c(C(C)=O)c3cc(OC(C)=O)ccc32)cc1	-6	52*	25	84*	0	60*
O=C(CSc1nn(-c2ccccc2)c(=S)s1)Nn1cnnc1	3	-15	/	2	0	-7
COc1ccc(CC2(CO)CCN(S(=O)(=O)c3cccc4cccnc34)CC2)cc1	2	14	-4	56*	0	8
CCc1cc(-c2[nH]ncc2-c2ccc3c(c2)OCO3)c(O)cc1O	1	68*	40	92*	0	10
CCOC(=O)c1ccc(NC(=O)CCS(=O)(=O)Cc2ccccc2)cc1	5	-27	6	-1	0	-11
C[C@@H]1CN([C@H](C)CO)C(=O)c2cc(C#C[C@@H](C)O)cnc2O[C@H]1CN(C)C(=O)Cc1ccccn1	/	/	-3	/	/	/
SMILES	HSP90 refold inh	TROY signal inh	LGR2 antag	TWEAK-Fn14 inh	aDG glyco up	EBV LMP1 NFkB
CC(=O)Oc1c(C)cc(Cl)cc1C(=O)Nc1ccc([N+](=O)[O-])cc1Cl	1	45	-30	88*	-1	36
CC(=O)N1CCN(c2ccc(NC(=O)c3ccc(Cl)cc3)cc2)CC1	-2	1	-1	-6	0	8
CN1C(=O)c2cc(NC(=O)Cc3cccs3)ccc2OC[C@@H]2O[C@@H](CC(=O)NCC3CCCCC3)CC[C@H]21	/	/	9	/	/	/
NS(=O)(=O)c1cccc(NC(=O)CC23CC4CC(C2)CC(CC(=O)Nc2cccc(S(N)(=O)=O)c2)(C4)C3)c1	6	-22	-10	-12	0	7
O=c1cc(-c2ccccc2O)nc(-c2ccccc2)[nH]1	/	57*	-19	53*	0	2
S=C(NCCNC(=S)Nc1ccccc1Cl)Nc1ccccc1Cl	-6	12	0	-11	0	8
COc1ccc(-c2c(C)nc3c(-c4ccsc4)cnn3c2N)cc1	8	57*	-121	32	0	-30
Clc1ccc2nc(N3CCCCC3)[nH]c2c1	0	-40	-10	27	0	-20
COc1ccc2c3c([nH]c2c1)[C@H](CO)N(C(=O)C1CCOCC1)CC31CN(Cc2nccs2)C1	/	/	0	/	/	/
O=C(O)Cc1ccc(C(=O)c2ccccc2)s1	-4	-5	/	4	0	2
O=C1OCCC1Sc1nnc(-c2ccc(Br)cc2)o1 (stereo not drawn)	0	-2	/	59*	0	23
Cc1ccc(C2=NNC(c3cccc(F)c3)S2)cc1 (stereo not drawn)	5	54*	/	65*	0	26
O=C(/C=C\c1ccco1)Nc1nc(-c2ccc3ccccc3c2)cs1	-1	48	55*	83*	0	10
O=Nc1ccc(O)c2ncccc12	7	-14	-10	55*	0	17
Cc1noc(C)c1NC(=O)N(C)C[C@H]1Oc2ccc(NC(=O)Cc3ccccc3)cc2CC(=O)N([C@@H](C)CO)C[C@@H]1C	/	/	5	/	/	/
CC(=O)c1sc(NC(=O)c2ccc(C)c(C)c2)nc1C	9	-43	-4	1	0	-28
CN(Cc1cn(C)nc1-c1ccc(Oc2ccccc2)cc1)Cc1cnc2ccccn12	0	44	4	77*	0	9
C[C@H](CO)N1C[C@H](C)[C@H](CN(C)S(=O)(=O)c2cccs2)Oc2ncc(/C=C/c3ccccc3)cc2C1=O	/	/	-11	/	/	/
O=C(Nc1ccc2c(c1)OCCO2)c1ccc(Cl)c([N+](=O)[O-])c1	1	-28	-47	-13	0	-3
COc1ccc(-c2cccc(NC(=O)c3ccco3)c2)nn1	/	-9	2	4	0	4
Cc1nn(CC(=O)N2CCCC2)c(=O)c2nn(-c3ccccc3)c(C)c12	-5	10	-18	2	0	1
Cc1ccccc1Nc1ccc2nonc2c1[N+](=O)[O-]	-4	3	-17	13	0	5

Compound activity as filed in PubChem BioAssay.
